Reference: the supplement of paper PMC7411054
Structures can show the parent of a compound that is named as a salt.

Columns and labels:
Details in all cases: treatment time: 24 h
A549-ACTB-RAB5A [1] = assay: lowest phenotypically active concentration; higher = less potent
Procedure, shortened: (§1)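 After 24 h at 0.3, 1, 3 or 9 µM, with four wells per treatment, fifteen gene-edited A549, HepG2 and WPMY1 reporter lines carrying BFP, GFP and RFP/FusionRed were imaged live. Each well's live-cell features were expressed relative to solvent control wells. Deviation required ≥3 of 4 wells past the 95th percentile of control Euclidean distances, and reproducibility a median replicate Pearson correlation over the 95th percentile of non-replicates. Phenotypic activity rested on both.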

A549-CANX-COX4 [2] = assay: as above
Procedure, shortened: as §1

A549-GM130-SQSTM1 [3] = assay: as above
Procedure, shortened: as §1

A549-TUBA1B-RELA [4] = assay: as above
Procedure, shortened: as §1

HepG2-ACTB-RAB5A [5] = assay: as above
Procedure, shortened: as §1

A549-ACTB-RAB5A [6] = assay: phenotypically active (imaging signature differs from DMSO and reproducible) at any of 0.3-9 uM (binary (1 = active, 0 = inactive)); higher = active
Procedure, shortened: as §1

A549-CANX-COX4 [7] = assay: as above
Procedure, shortened: as §1

A549-GM130-SQSTM1 [8] = assay: as above
Procedure, shortened: as §1

A549-TP53BP1-CLTA = assay: as above
Procedure, shortened: as §1

A549-TUBA1B-RELA [9] = assay: as above
Procedure, shortened: as §1

HepG2-ACTB-RAB5A [10] = assay: as above
Procedure, shortened: as §1

HepG2-CANX-COX4 = assay: as above
Procedure, shortened: as §1

HepG2-GM130-SQSTM1 = assay: as above
Procedure, shortened: as §1

HepG2-TP53BP1-CLTA = assay: as above
Procedure, shortened: as §1

HepG2-TUBA1B-RELA = assay: as above
Procedure, shortened: as §1

WPMY1-ACTB-RAB5A = assay: as above
Procedure, shortened: as §1

WPMY1-CANX-COX4 = assay: as above
Procedure, shortened: as §1

WPMY1-GM130-SQSTM1 = assay: as above
Procedure, shortened: as §1

WPMY1-TP53BP1-CLTA = assay: as above
Procedure, shortened: as §1

WPMY1-TUBA1B-RELA = assay: as above
Procedure, shortened: as §1

Structure (SMILES)	lowest phenotypically active concentration (A549-ACTB-RAB5A [1])	lowest phenotypically active concentration (A549-CANX-COX4 [2])	lowest phenotypically active concentration (A549-GM130-SQSTM1 [3])	lowest phenotypically active concentration (A549-TUBA1B-RELA [4])	lowest phenotypically active concentration (HepG2-ACTB-RAB5A [5])	phenotypically active (A549-ACTB-RAB5A [6])	phenotypically active (A549-CANX-COX4 [7])	phenotypically active (A549-GM130-SQSTM1 [8])	phenotypically active (A549-TP53BP1-CLTA)	phenotypically active (A549-TUBA1B-RELA [9])	phenotypically active (HepG2-ACTB-RAB5A [10])	phenotypically active (HepG2-CANX-COX4)	phenotypically active (HepG2-GM130-SQSTM1)	phenotypically active (HepG2-TP53BP1-CLTA)	phenotypically active (HepG2-TUBA1B-RELA)	phenotypically active (WPMY1-ACTB-RAB5A)	phenotypically active (WPMY1-CANX-COX4)	phenotypically active (WPMY1-GM130-SQSTM1)	phenotypically active (WPMY1-TP53BP1-CLTA)	phenotypically active (WPMY1-TUBA1B-RELA)
Cc1cnc(NC(=O)Nc2cc(Br)c(C)cc2OC[C@@H]2CNCCO2)cn1	3 µM	3 µM	3 µM	1 µM	3 µM	1 (active)	1 (active)	1 (active)	1 (active)	1 (active)	1 (active)	1 (active)	1 (active)	1 (active)	1 (active)	1 (active)	1 (active)	1 (active)	1 (active)	1 (active)
O=C(CCCc1ccc(-c2ccccc2F)cc1)Nc1ccc(O)cc1	1 µM	1 µM	1 µM	1 µM	3 µM	1 (active)	1 (active)	1 (active)	1 (active)	1 (active)	1 (active)	1 (active)	1 (active)	1 (active)	1 (active)	1 (active)	1 (active)	1 (active)	1 (active)	1 (active)
Nc1ncnc(Nc2ccc(OCc3ccccc3)c(Cl)c2)c1/C=N/OCCN1CCOCC1	3 µM	9 µM	3 µM	1 µM	9 µM	1 (active)	1 (active)	1 (active)	1 (active)	1 (active)	1 (active)	0 (inactive)	1 (active)	1 (active)	1 (active)	0 (inactive)	0 (inactive)	0 (inactive)	0 (inactive)	0 (inactive)
Nc1ncnc2c1c(-c1cnc3[nH]ccc3c1)nn2C1CCCC1	≤ 0.3 µM	1 µM	≤ 0.3 µM	≤ 0.3 µM	1 µM	1 (active)	1 (active)	1 (active)	1 (active)	1 (active)	1 (active)	1 (active)	1 (active)	1 (active)	1 (active)	1 (active)	1 (active)	1 (active)	1 (active)	1 (active)
O=C(Nc1cccnc1)N1CCC(Cc2cccc(Oc3ccc(C(F)(F)F)cn3)c2)CC1	9 µM	9 µM	3 µM	9 µM	9 µM	1 (active)	1 (active)	1 (active)	1 (active)	1 (active)	1 (active)	0 (inactive)	0 (inactive)	1 (active)	1 (active)	0 (inactive)	0 (inactive)	1 (active)	0 (inactive)	0 (inactive)
Cc1ccc(Nc2nccc(N(C)c3ccc4c(C)n(C)nc4c3)n2)cc1S(N)(=O)=O [pazopanib]	1 µM	3 µM	3 µM	3 µM	–	1 (active)	1 (active)	1 (active)	1 (active)	1 (active)	0 (inactive)	1 (active)	1 (active)	1 (active)	0 (inactive)	1 (active)	1 (active)	0 (inactive)	0 (inactive)	1 (active)
C=C1CN(Cc2ccc(C(=O)Nc3ccccc3N)cc2)C(=O)c2ccccc21	≤ 0.3 µM	≤ 0.3 µM	≤ 0.3 µM	1 µM	≤ 0.3 µM	1 (active)	1 (active)	1 (active)	1 (active)	1 (active)	1 (active)	1 (active)	1 (active)	1 (active)	1 (active)	1 (active)	1 (active)	1 (active)	1 (active)	1 (active)
COc1cc2c(N3CCN(C(=O)Nc4ccc(OC(C)C)cc4)CC3)ncnc2cc1OCCCN1CCCCC1 [tandutinib]	9 µM	9 µM	3 µM	9 µM	9 µM	1 (active)	1 (active)	1 (active)	1 (active)	1 (active)	1 (active)	1 (active)	1 (active)	1 (active)	1 (active)	1 (active)	1 (active)	1 (active)	0 (inactive)	1 (active)
O=C(NOC[C@H](O)CO)c1ccc(F)c(F)c1Nc1ccc(I)cc1F	≤ 0.3 µM	1 µM	≤ 0.3 µM	1 µM	≤ 0.3 µM	1 (active)	1 (active)	1 (active)	1 (active)	1 (active)	1 (active)	1 (active)	1 (active)	1 (active)	1 (active)	1 (active)	0 (inactive)	1 (active)	1 (active)	0 (inactive)
COc1cc2nc(N3CCN(C(=O)C4COc5ccccc5O4)CC3)nc(N)c2cc1OC (stereo not drawn) [doxazosin]	9 µM	9 µM	9 µM	3 µM	9 µM	1 (active)	1 (active)	1 (active)	1 (active)	1 (active)	1 (active)	0 (inactive)	1 (active)	1 (active)	1 (active)	1 (active)	1 (active)	1 (active)	1 (active)	0 (inactive)
N=C(N)c1ccc(OCCCCCOc2ccc(C(=N)N)cc2)cc1 [pentamidine]	1 µM	≤ 0.3 µM	1 µM	1 µM	9 µM	1 (active)	1 (active)	1 (active)	1 (active)	1 (active)	1 (active)	1 (active)	0 (inactive)	1 (active)	1 (active)	0 (inactive)	0 (inactive)	1 (active)	0 (inactive)	0 (inactive)
CCCCCCCCCCNCCSSCc1ccc(Cl)cc1	9 µM	9 µM	3 µM	3 µM	3 µM	1 (active)	1 (active)	1 (active)	1 (active)	1 (active)	1 (active)	1 (active)	1 (active)	1 (active)	1 (active)	0 (inactive)	1 (active)	1 (active)	1 (active)	0 (inactive)
Cc1cc2c(F)c(Oc3ncnn4cc(OC[C@@H](C)O)c(C)c34)ccc2[nH]1 [brivanib]	9 µM	9 µM	9 µM	9 µM	9 µM	1 (active)	1 (active)	1 (active)	1 (active)	1 (active)	1 (active)	1 (active)	1 (active)	1 (active)	1 (active)	1 (active)	1 (active)	0 (inactive)	1 (active)	1 (active)
N#CC[C@@H](C1CCCC1)n1cc(-c2ncnc3[nH]ccc23)cn1 [ruxolitinib-(S)]	3 µM	9 µM	9 µM	9 µM	–	1 (active)	1 (active)	1 (active)	1 (active)	1 (active)	0 (inactive)	1 (active)	1 (active)	1 (active)	1 (active)	1 (active)	1 (active)	0 (inactive)	0 (inactive)	1 (active)
Cc1nc(Nc2ncc(C(=O)Nc3c(C)cccc3Cl)s2)cc(N2CCN(CCO)CC2)n1 [dasatinib]	≤ 0.3 µM	≤ 0.3 µM	≤ 0.3 µM	1 µM	≤ 0.3 µM	1 (active)	1 (active)	1 (active)	1 (active)	1 (active)	1 (active)	1 (active)	1 (active)	1 (active)	1 (active)	1 (active)	1 (active)	1 (active)	1 (active)	1 (active)
CC[C@]12CCCN3CCc4c(n(c5ccccc45)C(=O)C1)[C@@H]32 [Eburnamonine (-)]	9 µM	9 µM	9 µM	9 µM	9 µM	1 (active)	1 (active)	1 (active)	1 (active)	1 (active)	1 (active)	0 (inactive)	0 (inactive)	1 (active)	1 (active)	1 (active)	1 (active)	0 (inactive)	1 (active)	1 (active)
CN1CCN([C@H]2CC[C@H](n3cc(-c4ccc(Oc5ccccc5)cc4)c4c(N)ncnc43)CC2)CC1	≤ 0.3 µM	1 µM	≤ 0.3 µM	≤ 0.3 µM	≤ 0.3 µM	1 (active)	1 (active)	1 (active)	1 (active)	1 (active)	1 (active)	1 (active)	1 (active)	1 (active)	1 (active)	1 (active)	0 (inactive)	1 (active)	1 (active)	1 (active)
NC(=O)Nc1cc(-c2cccc(F)c2)sc1C(=O)N[C@H]1CCCNC1 [AZD 7762 hydrochloride]	1 µM	1 µM	≤ 0.3 µM	≤ 0.3 µM	≤ 0.3 µM	1 (active)	1 (active)	1 (active)	1 (active)	1 (active)	1 (active)	1 (active)	1 (active)	1 (active)	1 (active)	1 (active)	1 (active)	1 (active)	1 (active)	1 (active)
C/C=C1\NC(=O)[C@H]2CSSCCC=C[C@H](CC(=O)N[C@H](C(C)C)C(=O)N2)OC(=O)[C@H](C(C)C)NC1=O	≤ 0.3 µM	≤ 0.3 µM	≤ 0.3 µM	≤ 0.3 µM	≤ 0.3 µM	1 (active)	1 (active)	1 (active)	1 (active)	1 (active)	1 (active)	1 (active)	1 (active)	1 (active)	1 (active)	1 (active)	1 (active)	1 (active)	1 (active)	1 (active)
COc1cc(O)cc(O)c1C(=O)/C=C/c1ccccc1 [Cardamonin]	9 µM	9 µM	9 µM	9 µM	9 µM	1 (active)	1 (active)	1 (active)	1 (active)	1 (active)	1 (active)	1 (active)	1 (active)	0 (inactive)	1 (active)	1 (active)	1 (active)	1 (active)	1 (active)	1 (active)
C=CC(=O)Nc1cccc(Nc2nc(Nc3ccc(Oc4ccnc(C(=O)NC)c4)cc3)ncc2F)c1	9 µM	9 µM	9 µM	9 µM	9 µM	1 (active)	1 (active)	1 (active)	1 (active)	1 (active)	1 (active)	0 (inactive)	1 (active)	1 (active)	1 (active)	1 (active)	1 (active)	1 (active)	0 (inactive)	0 (inactive)
O=C1c2ccccc2-c2nc3nonc3nc21	3 µM	1 µM	3 µM	3 µM	3 µM	1 (active)	1 (active)	1 (active)	1 (active)	1 (active)	1 (active)	1 (active)	1 (active)	1 (active)	1 (active)	1 (active)	1 (active)	0 (inactive)	0 (inactive)	1 (active)
CC(C)(C)c1cc(NC(=O)Nc2ccc(-c3cn4c(n3)sc3cc(OCCN5CCOCC5)ccc34)cc2)no1 [quizartinib]	3 µM	3 µM	1 µM	3 µM	9 µM	1 (active)	1 (active)	1 (active)	1 (active)	1 (active)	1 (active)	0 (inactive)	1 (active)	0 (inactive)	1 (active)	1 (active)	1 (active)	1 (active)	1 (active)	1 (active)
